From PubChem BioAssay (NCATS)
Records with an inconclusive call do not appear. A number with no mark means an inactive call. Calls of active or inactive are those of the source. Calls come from the whole dose curve; as a rule, active = well fitted inhibition curve with a large enough effect; inconclusive = small, poorly fitted or top-dose-only effect; inactive = flat fitted curve, though single readings scatter.

System: KB-3-1
Assay: Cytotoxic Profiling of Annotated Libraries Using Quantitative High-Throughput Screening (AID 1296008); note: nearly all actives have a fitted effect of over 60% in size
Conditions: Five cell lines viability, CellTiter-Glo ATP luminescence, 48-72 h; max response: hits give low values
In short: (§1)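 Cytotoxicity was measured as CellTiter-Glo ATP luminescence, read after 10 min at room temperature. Compound treatment of the cells lasted 48 or 72 hr at 37 degrees Celsius in a qHTS format.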
% is set by controls: 0 for no effect and ±100 for the full control effect; potency is the fitted concentration of half-maximal effect.

Q: `Cc1cc(C(=O)N2CCCCc3ccccc32)ccc1CNC(=O)N1CCC[C@H]1C(=O)N(C)C` was tested. Which max response did it give?
A: The max response was 4.93%.

Q: With `C[C@@H]1CC[C@]2(C(=O)O)CC[C@]3(C)C(=CCC4[C@@]5(C)CC[C@H](O)C(C)(C)C5C(O)C[C@]43C)[C@@H]2[C@]1(C)O` (some centres undefined) as the molecule, how does the max response read?
A: The max response was 7.38%.

Q: With `CC1CCC2(C(=O)O)CCC3(C)C(=CCC4C5(C)CCC(O)C(C)(CO)C5CCC43C)C2C1(C)O` (centres undefined) as the molecule, how does the max response read?
A: Its max response is -0.678%.

Q: With `CC1CCC2C(C(=O)O)=COC(O[C@@H]3O[C@H](CO)[C@@H](O)[C@H](O)[C@H]3O)C12` (some centres undefined) as the molecule, how does the max response read?
A: Its max response is -9.1%.

Q: Which outcome does the source give for `N#C[C@@H]1CCCN1C(=O)CNC12CC3CC(CC(O)(C3)C1)C2` here?
A: Its outcome is “inactive”.

Q: How did the outcome turn out when `C/C(=C\CCC1(C)C2CCC(C2)C1(C)O)C(=O)O` (centres undefined) was run?
A: Its outcome is “inactive”.

Q: With `C[C@H]1[C@H](O)O[C@@H]2O[C@@]3(C)CC[C@H]4[C@H](C)CC[C@@H]1[C@@]24OO3` as the molecule, how does the Potency read?
A: The Potency was 16.4 µM (active).

Q: How did the outcome turn out when `C[C@@H]1N[C@H]2N(C1=O)c1ccccc1[C@@]2(O)C[C@@H]1C(=O)N[C@@H](C)c2nc3ccccc3c(=O)n21` was run?
A: The outcome was “inactive”.

Q: Which max response does the source give for `CC(C)CC1NC(=O)C2CC3(O)c4ccccc4NC3N2C1=O` (centres undefined) here?
A: The max response was 7.2%.

Q: With `CCC(=O)O[C@H]1C(C)(C)[C@H]([C@@H](O)C(=O)OC)[C@]2(C)C(=O)[C@@]1(O)[C@H]1O[C@]13C1CC(=O)O[C@@H](c4ccoc4)[C@]1(C)CCC32` (some centres undefined) as the molecule, how does the max response read?
A: The max response was -4.09%.

Q: How did the outcome turn out when `CO[C@H]1O[C@@H]2O[C@]3(C)CC[C@H]4[C@H](C)CC[C@@H]([C@H]1C)[C@@]24OO3` was run?
A: Its outcome is “inactive”.

Q: Which outcome does the source give for `CC(=O)CC1CCC(C(C)C(=O)OCC(O)CO)O1` (centres undefined) here?
A: The outcome was “inactive”.

Q: With `CC(/C=C/C1=CC2=CC(=O)C(C)(O)C(O)C2=CO1)=C\C(C)CCO` (centres undefined) as the molecule, how does the max response read?
A: The max response was 4.06%.

Q: `CC1CC(O)/C=C/C(O)C(O)CC(=O)Cc2c(Cl)c(O)cc(O)c2C(=O)O1` (centres undefined) was tested. Which outcome did it give?
A: Its outcome is “inactive”.

Q: How did the outcome turn out when `COc1c(C)c(OCC(O)C(C)(C)O)cc2c1COC2=O` (centres undefined) was run?
A: The outcome was “inactive”.

Q: With `CC1=CC2/C=C(\C)CC[C@@H](O)[C@@H](O)[C@@H]3O[C@@H]3C(=O)[C@]23C(=O)N[C@@H](CC(C)C)[C@@H]3[C@@H]1C` (some centres undefined) as the molecule, how does the max response read?
A: Its max response is -2.72%.

Q: Which outcome does the source give for `OC[C@H]1O[C@@H](OC[C@H]2O[C@@H](OC/C=C/c3ccccc3)[C@H](O)[C@@H](O)[C@@H]2O)[C@@H](O)[C@@H]1O` here?
A: The outcome was “inactive”.

Q: `O=C(O)c1cc(-c2c(-c3ccccc3)nn3ccccc23)n[nH]c1=O` was tested. Which outcome did it give?
A: The outcome was “inactive”.

Q: `CCC(O)(C(=O)OCc1ccccc1NC(=O)CCC(=O)O)C(C)O` (centres undefined) was tested. Which outcome did it give?
A: Its outcome is “inactive”.

Q: How did the max response turn out when `CCC(CC)C(=O)Nc1sc2c(c1C#N)CCC(C(C)(C)CC)C2` (centres undefined) was run?
A: The max response was -9.22%.

System: NIH3T3
Assay: as above
Conditions: Five cell lines viability, CellTiter-Glo ATP luminescence, 48-72 h; max response: hits give low values
In short: as §1

Q: For `COc1c2c(c(C)c3c1C(=O)OC3)OC1(C)CC(O)C(C(C)(C)O)C(C)(CCC(=O)O)C1C2` (centres undefined), which max response is on record?
A: The max response was 0.542%.

Q: `C1CCC[C@H]2CCCN3CC[C@@H](CCCCCC[C@@H]4CCCN5CC[C@@H](CC1)O[C@@H]45)O[C@@H]23` was tested. Which max response did it give?
A: Its max response is 2.62%.

Q: Which max response does the source give for `CC1C(=O)OCC2=CCN3CCC(OC(=O)C(C)(O)C1(C)O)C23` (centres undefined) here?
A: The max response was -32%.

Q: For `CC/C=C/CC1=C(CCCCC(CCC(=O)O)OC(C)=O)CCC1=O` (centres undefined), which max response is on record?
A: Its max response is -0.117%.

Q: With `OC[C@@]1(O)CO[C@@H](OC[C@H]2O[C@@H](Oc3c[nH]c4ccccc34)[C@H](O)[C@@H](O)[C@@H]2O)[C@@H]1O` as the molecule, how does the max response read?
A: Its max response is 1.55%.

Q: How did the max response turn out when `COc1ccc(C2(O)CCC(N3CC[C@@H](NC(=O)CNC(=O)c4cccc(C(F)(F)F)c4)C3)CC2)cn1` (some centres undefined) was run?
A: Its max response is -3.76%.

Q: For `COc1cc(OC)cc(C(=O)Nc2ccc(Cl)c(-c3nc4ccc(N(C)C)cc4[nH]3)c2)c1`, which max response is on record?
A: The max response was -0.734%.

Q: How did the Potency turn out when `C[C@@H]1COCCN1c1cc(C2(S(C)(=O)=O)CC2)nc(-c2cccc3[nH]ccc23)n1` was run?
A: The Potency was 2.06 µM (active).

Q: How did the Potency turn out when `CCN1CCN(Cc2ccc(NC(=O)c3ccc(C)c(NC(=O)c4cncc(-c5cccs5)c4)c3)cc2C(F)(F)F)CC1` was run?
A: The Potency was 1.16 µM (active).

Q: `Cc1cc(C)nc(NS(=O)(=O)c2ccc(NC(=S)NC(=O)COc3ccc(Br)cc3Cl)cc2)n1` was tested. Which max response did it give?
A: Its max response is -1.58%.

Q: With `CC(Nc1ncnc2nc[nH]c12)c1cc2cccc(Cl)c2c(=O)n1-c1ccccc1` (centres undefined) as the molecule, how does the Potency read?
A: The Potency was 13 µM (active).

Q: `CC1=C(C)C(=O)OC(C(C)C2CCC3C4CC=C5CC(OC6OC(COC7OC(CO)C(O)C(O)C7O)C(O)C(O)C6O)CC(O)C5(C)C4CCC23C)C1` (centres undefined) was tested. Which max response did it give?
A: Its max response is 3.09%.

Q: Which Potency does the source give for `CS(=O)(=O)N1CCC(NC(=O)c2[nH]ncc2NC(=O)c2c(Cl)cccc2Cl)CC1` here?
A: The Potency was 2.59 µM (active).

Q: How did the max response turn out when `CC(=O)c1c(O)cc(O[C@@H]2O[C@H](CO)[C@@H](O)[C@H](O)[C@H]2O)cc1O` was run?
A: Its max response is 1.77%.

Q: `COc1ccc([C@H]2CNC(=O)C2)cc1OC1CCCC1` was tested. Which max response did it give?
A: Its max response is -18.3%.

Q: For `CCC(COC)n1nnc2c(Nc3ccc(OC)cc3C)nc(C)cc21` (centres undefined), which max response is on record?
A: The max response was 2.01%.

Q: For `C[C@H]1CC[C@@]2(OC1)O[C@H]1CC3C4CC[C@H]5C[C@@H](O)[C@H](O)C[C@]5(C)C4=CC(=O)[C@]3(C)[C@H]1[C@@H]2C` (some centres undefined), which max response is on record?
A: Its max response is -10.8%.

Q: How did the max response turn out when `CC(C)c1cc(C(=O)N2CC[C@H](NC(=O)C3CC3)C2)n[nH]1` was run?
A: Its max response is -25.5%.

Q: With `CC[C@H]1OC(=O)[C@H](C)[C@@H](O[C@H]2C[C@@](C)(OC)[C@@H](O)[C@H](C)O2)[C@H](C)[C@@H](O[C@@H]2O[C@H](C)C[C@H](N(C)C)[C@H]2O)[C@](C)(O)C[C@@H](C)C(=O)[C@H](C)[C@H]2OC(=O)O[C@@]21C` as the molecule, how does the max response read?
A: Its max response is 3.61%.

Q: `Cc1cc(C(=O)N2CCCCc3ccccc32)ccc1CNC(=O)N1CCC[C@H]1C(=O)N(C)C` was tested. Which max response did it give?
A: Its max response is 3.28%.

Q: With `C[C@@H]1CC[C@]2(C(=O)O)CC[C@]3(C)C(=CCC4[C@@]5(C)CC[C@H](O)C(C)(C)C5C(O)C[C@]43C)[C@@H]2[C@]1(C)O` (some centres undefined) as the molecule, how does the max response read?
A: Its max response is -6.6%.

Q: How did the max response turn out when `CC1CCC2(C(=O)O)CCC3(C)C(=CCC4C5(C)CCC(O)C(C)(CO)C5CCC43C)C2C1(C)O` (centres undefined) was run?
A: Its max response is 1.81%.

Q: How did the max response turn out when `CC1CCC2C(C(=O)O)=COC(O[C@@H]3O[C@H](CO)[C@@H](O)[C@H](O)[C@H]3O)C12` (some centres undefined) was run?
A: Its max response is -1.59%.

Q: With `N#C[C@@H]1CCCN1C(=O)CNC12CC3CC(CC(O)(C3)C1)C2` as the molecule, how does the max response read?
A: The max response was -1.17%.

Q: For `C/C(=C\CCC1(C)C2CCC(C2)C1(C)O)C(=O)O` (centres undefined), which max response is on record?
A: Its max response is 3.29%.

Q: Which Potency does the source give for `C[C@H]1[C@H](O)O[C@@H]2O[C@@]3(C)CC[C@H]4[C@H](C)CC[C@@H]1[C@@]24OO3` here?
A: The Potency was 13 µM (active).

Q: How did the max response turn out when `C[C@@H]1N[C@H]2N(C1=O)c1ccccc1[C@@]2(O)C[C@@H]1C(=O)N[C@@H](C)c2nc3ccccc3c(=O)n21` was run?
A: The max response was -0.438%.

Q: For `CC(C)CC1NC(=O)C2CC3(O)c4ccccc4NC3N2C1=O` (centres undefined), which max response is on record?
A: Its max response is -1.31%.

Q: With `CCC(=O)O[C@H]1C(C)(C)[C@H]([C@@H](O)C(=O)OC)[C@]2(C)C(=O)[C@@]1(O)[C@H]1O[C@]13C1CC(=O)O[C@@H](c4ccoc4)[C@]1(C)CCC32` (some centres undefined) as the molecule, how does the max response read?
A: The max response was -25.4%.

Q: With `CO[C@H]1O[C@@H]2O[C@]3(C)CC[C@H]4[C@H](C)CC[C@@H]([C@H]1C)[C@@]24OO3` as the molecule, how does the max response read?
A: Its max response is 4.96%.

Q: How did the max response turn out when `CC(=O)CC1CCC(C(C)C(=O)OCC(O)CO)O1` (centres undefined) was run?
A: Its max response is -24.7%.

Q: With `CC(/C=C/C1=CC2=CC(=O)C(C)(O)C(O)C2=CO1)=C\C(C)CCO` (centres undefined) as the molecule, how does the max response read?
A: The max response was 0.418%.

Q: With `CC1CC(O)/C=C/C(O)C(O)CC(=O)Cc2c(Cl)c(O)cc(O)c2C(=O)O1` (centres undefined) as the molecule, how does the max response read?
A: Its max response is -18.1%.

Q: Which max response does the source give for `COc1c(C)c(OCC(O)C(C)(C)O)cc2c1COC2=O` (centres undefined) here?
A: The max response was -1.75%.

Q: With `CC1=CC2/C=C(\C)CC[C@@H](O)[C@@H](O)[C@@H]3O[C@@H]3C(=O)[C@]23C(=O)N[C@@H](CC(C)C)[C@@H]3[C@@H]1C` (some centres undefined) as the molecule, how does the max response read?
A: Its max response is 1.23%.

Q: For `OC[C@H]1O[C@@H](OC[C@H]2O[C@@H](OC/C=C/c3ccccc3)[C@H](O)[C@@H](O)[C@@H]2O)[C@@H](O)[C@@H]1O`, which max response is on record?
A: Its max response is 2.42%.

Q: Which max response does the source give for `O=C(O)c1cc(-c2c(-c3ccccc3)nn3ccccc23)n[nH]c1=O` here?
A: The max response was -3.95%.

Q: For `CCC(O)(C(=O)OCc1ccccc1NC(=O)CCC(=O)O)C(C)O` (centres undefined), which max response is on record?
A: Its max response is -2.36%.

Q: `CCC(CC)C(=O)Nc1sc2c(c1C#N)CCC(C(C)(C)CC)C2` (centres undefined) was tested. Which max response did it give?
A: Its max response is 3.55%.
